For nine compounds, Potency and outcome results are on record in PubChem BioAssay (Tox21).

The structures appear in SMILES notation. Results filed as inconclusive are left out. Activity calls are given as the source filed them. Unless noted, the call rests on the fitted dose curve; in most records, active means well fitted curve in the direction sought with a large enough effect in the repeat runs; inconclusive means weak or mixed curves; inactive means no such curve, though single readings can be large; an effect the other way counts as inactive or inconclusive.

Experiment [1] in a line: qHTS assay to identify small molecule antagonists of the vitamin D receptor (VDR) signaling pathway - cell viability counter screen (AID 743225). Further: nearly all actives have a fitted effect of over 50% in size. The gist of the method:
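HEK293T VDR-bla; cpd + 1a,25-(OH)2D3 3 nM final, 16 h 37C/5% CO2; B/G FRET substrate 2 h RT; then CellTiter-Glo 30 min RT, luminescence.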
(In general: In qHTS, concentration-response curves come from the screen itself.)

The nature of experiment [2]: qHTS assay to identify small molecule agonists of the NFkB signaling pathway (AID 1159509; active means well fitted curve in the direction sought with a large enough effect in the signal ratio in the repeat runs, not every such curve was filed as active; the % refers to the signal ratio; further: series mostly up to about 61 µM). An outline of the steps:
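Readout: FRET fluorescence, 405 nm excitation, 460/530 nm emission; beta-lactamase expression disrupts FRET. Cells: ME-180 stably carrying NF-kB-driven bla reporter. Compound exposure 5 hr, 37 C, 5% CO2.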

Experiment [3] in a line: qHTS assay to identify small molecule agonists of the NFkB signaling pathway - cell viability counter screen (AID 1159515; calls by dose curve; further: series mostly up to about 61 µM; nearly all actives have a fitted effect of over 55% in size). An outline of the steps:
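Plate 2,000 NFkB-bla ME-180 cells/well; incubate overnight. Add compounds, 5 hr at 37 C. Add FRET substrate, 1.5 hr RT. Add CellTiter-Glo, 30 min RT; read luminescence.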

Experiment [4] can be described thus: qHTS assay to identify small molecule agonists of the endoplasmic reticulum stress response signaling pathway (AID 1159516; active means well fitted activation curve with a large enough effect in the signal ratio in the repeat runs, not every such curve was filed as active; the % refers to the signal ratio). The gist of the method: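 Beta-lactamase expression from the ER stress response element in HeLa reporter cells is quantified with the LiveBLAzer B/G FRET substrate, read at 405 nm excitation after 2 hr at room temperature, following 5 hr compound treatment at 37 C.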

The nature of experiment [5]: qHTS assay to identify small molecule agonists of the endoplasmic reticulum stress response signaling pathway - cell viability counter screen (AID 1159517; calls by dose curve; further: series mostly up to about 61 µM; nearly all actives have a fitted effect of over 50% in size). The gist of the method: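 Cytotoxicity of test compounds toward ESRE-bla HeLa cells was assessed after 5 hr exposure. The luminescent CellTiter-Glo signal was measured 30 min after reagent addition.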
Experiment [6] is described as follows: qHTS assay to identify small molecule agonists of the AP-1 signaling pathway - cell viability counter screen (AID 1159525; calls by dose curve; further: nearly all actives have a fitted effect of over 55% in size). The gist of the method: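 Each titration point was normalised to DMSO and tetra n-octyl ammonium bromide controls. The read was Cell Titer Glo luminescence after 30 min at RT, following 5 h compound exposure of ME-180 AP-1-bla cells at 37 °C.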

Experiment [7] is described as follows: qHTS assay to identify small molecule agonists of the RXR signaling pathway - cell viability counter screen (AID 1159529). Further: nearly all actives have a fitted effect of over 50% in size. Further: potency means the concentration at half of the fitted maximal effect. The gist of the method: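 Steps: seed RXR-alpha-UAS-bla HEK 293T cells in assay medium containing 2% charcoal-stripped FBS; incubate 5 hr; add compounds in DMSO; incubate 16 hr at 37 C; after the bla read, add CellTiter-Glo and read luminescence at 30 min.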

Experiment [8] is described as follows: qHTS assay to identify small molecule antagonists of the retinoid acid receptor (RAR) signaling pathway - cell viability counter screen (AID 1159551). Further: nearly all actives have a fitted effect of over 35% in size. An outline of the steps:
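Viability of C3RL4 cells is quantified from ATP by luminescence after 6 h treatment at 37 C with compounds and 1 uM retinol.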

Experiment [9] in a line: qHTS assay to identify small molecule antagonists of the retinoic acid receptor (RAR) signaling pathway (AID 1159552; further: nearly all actives have a fitted effect of over 50% in size). The gist of the method:
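Retinol at 1 uM final stimulated RARE-luciferase expression in C3RL4 cells exposed to test compounds for 6 hr at 37 C. Reduced luminescence, read 30 min after detection reagent, indicated pathway antagonism.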

A short description of experiment [10]: qHTS assay to identify small molecule agonists of the retinoic acid receptor (RAR) signaling pathway (AID 1159553). Further: potency means the concentration at half of the fitted maximal effect. An outline of the steps: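 Compounds dissolved in DMSO were pinned onto C3RL4 cells seeded the previous day, and plates were held 6 hr at 37 C. RARE-driven luciferase output was then read by luminescence.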
A short description of experiment [11]: qHTS assay to identify small molecule agonists of the AP-1 signaling pathway (AID 1159526; calls by dose curve).
A short description of experiment [12]: qHTS assay to identify small molecule agonists of the vitamin D receptor (VDR) signaling pathway - cell viability counter screen (AID 743224). An outline of the steps: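 In parallel with the bla FRET readout, cytotoxicity toward VDR-bla cells after 16 h compound exposure was assessed by CellTiter-Glo, with luminescence recorded after a 30 min room-temperature incubation.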

The target in experiment [13] is Retinoic acid receptor RXR-alpha (Homo sapiens) (UniProt P19793). The experiment in a line: qHTS assay to identify small molecule agonists of the RXR signaling pathway (AID 1159527; calls by dose curve; further: nearly all actives have a fitted effect of over 35% in size). The gist of the method: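 Cells plated at 2,000/well, rested 5 hr at 37 C, pin-dosed with DMSO compound solutions, incubated 16 hr, then loaded with B/G FRET substrate for 2 hr at RT before dual-emission fluorescence reading.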

The nature of experiment [14]: qHTS assay to identify small molecule antagonists of the estrogen related receptor (ERR) signaling pathway - cell viability counter screen (AID 1224818). Further: series mostly up to about 46 µM. The gist of the method:
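Cytotoxicity check run alongside the ERR antagonist screen: cells exposed to test compounds 17.5 h at 37 C, viability taken as CellTiter-Fluor fluorescence intensity.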

Experiment [15] is described as follows: qHTS assay to identify small molecule antagonists of the estrogen related receptor (ERR) signaling pathway (AID 1224819). The gist of the method: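 ERR reporter cells were plated at 2,000 cells/well and left 6 h at 37 C/5% CO2 before pin-tool transfer of compounds in DMSO. After 18 h at 37 C, One-Glo was added and luminescence was read 30 min later at room temperature.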

A short description of experiment [16]: qHTS assay to identify small molecule agonists of the estrogen related receptor (ERR) signaling pathway (AID 1224820). The gist of the method: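 Luminescence readout (One-Glo, 30 min RT) from NTP-supplied ERR cell line exposed to compounds for 18 h at 37 C. Cells seeded 2,000 per well and pre-incubated 6 h before pin-tool compound transfer.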
The subject of experiment [17] is estrogen-related receptor alpha (ERRalpha) with PGC-1alpha coactivator, human. Briefly: qHTS assay to identify small molecule antagonists of the estrogen related receptor signaling pathway with the pleiotropic PPARgamma coactivator (PGC) (AID 1224821; calls by dose curve). An outline of the steps:
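PGC/ERR reporter cells; 6 h pre-incubation 37 C/5% CO2; pin-tool compound in DMSO, 18 h 37 C; One-Glo added, 30 min RT; luminescence read. qHTS antagonist mode.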

Experiment [18] is described as follows: qHTS assay to identify small molecule antagonists of the estrogen related receptor signaling pathway with the pleiotropic PPARgamma coactivator (PGC) cell viability counter screen (AID 1224822;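 further: series mostly up to about 46 µM; viability read after 17.5 h compound exposure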). An outline of the steps: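 Viable cell signal (CellTiter-Fluor, 30 min, 37 C/5% CO2) was measured in PGC/ERR cells after a 17.5 h compound incubation.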
Experiment [19] can be described thus: qHTS assay to identify small molecule antagonists of the retinoid-related orphan receptor gamma (ROR-gamma) signaling pathway - cell viability counter screen (AID 1159520). Further: nearly all actives have a fitted effect of over 50% in size. An outline of the steps:
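Tet-on ROR gamma CHO cells (1,000/well) were plated 4 hr, given compounds in DMSO for 2 hr at 37 C, then induced with 1 uM final doxycycline for 16 hr. Viability was read as ATP by CellTiter-Glo luminescence after 30 min.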

For experiment [20], the target named is Nuclear receptor ROR-gamma (Homo sapiens) (UniProt P51449). Briefly: qHTS assay to identify small molecule antagonists of the retinoid-related orphan receptor gamma (ROR-gamma) signaling pathway (AID 1159521). The gist of the method: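 Cells were plated, rested 4 h at 37 C, exposed to compounds for 2 h, then given 1 uM final doxycycline hyclate to induce RORγ expression. After 16 h, ONE-Glo luminescence from the ROR response element reporter was measured.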

Chain of Retinoic acid receptor RXR-alpha (Homo sapiens) (P19793 whole entry, looked up): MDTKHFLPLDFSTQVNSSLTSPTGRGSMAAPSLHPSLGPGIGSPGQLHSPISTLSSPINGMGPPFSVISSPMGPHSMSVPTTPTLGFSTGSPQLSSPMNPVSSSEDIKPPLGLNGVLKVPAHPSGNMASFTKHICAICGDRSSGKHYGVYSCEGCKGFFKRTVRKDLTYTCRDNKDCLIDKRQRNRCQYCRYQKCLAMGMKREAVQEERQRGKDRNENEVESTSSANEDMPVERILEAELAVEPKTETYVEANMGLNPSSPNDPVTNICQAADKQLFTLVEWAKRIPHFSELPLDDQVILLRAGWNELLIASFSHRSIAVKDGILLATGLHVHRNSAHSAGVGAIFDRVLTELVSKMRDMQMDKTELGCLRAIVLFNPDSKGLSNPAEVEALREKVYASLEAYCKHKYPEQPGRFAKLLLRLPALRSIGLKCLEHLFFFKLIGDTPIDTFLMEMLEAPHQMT

Consider `C=C1CC[C@H](O)CC1=C/C=C1\CCC[C@]2(C)[C@@H]([C@H](C)/C=C/[C@H](C)C(C)C)CC[C@@H]12`, for which the Potency entry in experiment [1], in experiment [5], in [6], in experiment [8] and in experiment [9] was “inactive” in each case. In addition, the call in experiment [2], in [3] and in [4] was inactive. The Potency in experiment [7] was 24.5 µM (active); in experiment [10], 61.1 µM (active).

In the case of `CN(C)c1ccc(C(=N)c2ccc(N(C)C)cc2)cc1`, the Potency result in [1], in experiment [5], in experiment [6], in experiment [11], in experiment [7] and in [9] was “inactive” each time. Further, the outcome in [2], in [3] and in [4] was inactive. Besides, the Potency in [10] was 41.6 µM (active).

`O=C(O)c1cc(-c2ccccc2)nc2ccccc12`: the Potency entry in experiment [12], in [1], in [5], in [6], in [11] and in experiment [13] was “inactive” throughout. The Potency entry in experiment [7], in experiment [8], in experiment [9], in experiment [15], in experiment [16] and in [17] was “inactive” in each case. Moreover, the outcome in experiment [2], in experiment [3], in [4], in experiment [14] and in experiment [18] was inactive.

In the case of `CCCCCCCCCC(=O)O`, the Potency entry in [12], in [1], in [5], in experiment [6], in [11] and in experiment [7] was “inactive” each time. Besides, the Potency result in experiment [8], in experiment [9] and in experiment [10] was “inactive” in each case. Also, the outcome in experiment [2], in experiment [3] and in experiment [4] was inactive.

Consider `CC(C)(C)C(=O)C1C(=O)c2ccccc2C1=O`, for which the Potency result in experiment [12], in [1], in experiment [5], in experiment [6], in [11] and in experiment [13] was “inactive” throughout. Besides, the Potency result in [7], in [8], in [9] and in experiment [10] was “inactive” each time. Moreover, the compound was classed as inactive in experiment [2], in experiment [3] and in experiment [4].

As for `CC(C)(CO)COC(=O)C(C)(C)CO`, the Potency result in experiment [12], in experiment [1], in [5], in experiment [6], in experiment [11] and in [13] was “inactive” each time. Further, the Potency entry in [7], in [8], in [9] and in experiment [10] was “inactive” each time. Besides, the result in [2], in [3] and in [4] was inactive.

In the case of `CCCCCCCCCCC=CC1CC(=O)OC1=O` (centres undefined), the Potency result in [12], in experiment [1], in experiment [5], in experiment [6], in experiment [11] and in experiment [13] was “inactive” throughout. In addition, the Potency result in experiment [7] and in [8] was “inactive” in each case. Moreover, the compound was classed as inactive in [2], in [3] and in experiment [4].

On to `OC1CCCC1`, for which the Potency entry in experiment [12], in [1], in experiment [5], in experiment [19], in [20] and in [6] was “inactive” throughout. Also, the Potency result in experiment [11], in experiment [13], in [7], in experiment [8], in experiment [9] and in experiment [10] was “inactive” in each case. In addition, the compound was called inactive in [2] and in [3].

For the compound `C=C(C)C(=O)OCC(CC)(COC(=O)C(=C)C)COC(=O)C(=C)C`, the Potency entry in experiment [12], in experiment [1], in experiment [5], in experiment [19], in experiment [20] and in experiment [6] was “inactive” each time. Besides, the Potency result in experiment [11], in experiment [13], in experiment [7], in experiment [8], in experiment [9] and in [10] was “inactive” in each case. In addition, the compound was classed as inactive in experiment [2] and in experiment [3].
